Reference: PubChem BioAssay (NCI)
The panel holds about 79,000 compounds, 15% with a hit somewhere; the sample as a whole holds those more often. The source made the active and inactive calls. No stated cut-off is given here; in the data, active means growth inhibition above about 70%; inactive means the rest.

How the values were obtained:
[1] = NCI Yeast Anticancer Drug Screen. Data for the mec2-1 strain (AID 157); conditions: S. cerevisiae mec2-1 strain, stronger effect = higher value
In short: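 Growth inhibition is read against vehicle-treated controls after compound exposure of the mec2-1 yeast strain, which is defective in DNA damage repair or cell cycle control.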

[2] = NCI Yeast Anticancer Drug Screen. Data for the rad14 strain (AID 159);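 further: 0% = growth of vehicle-treated control cultures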; conditions: S. cerevisiae rad14 strain growth inhibition, stronger effect = higher value
In short: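 Inhibition of growth is reported for a repair-deficient yeast mutant following compound treatment, calculated relative to cultures that received vehicle.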

[3] = NCI Yeast Anticancer Drug Screen. Data for the sgs1 mgt1 strain (AID 161);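 further: 0% = growth of cultures given vehicle only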; conditions: S. cerevisiae sgs1 mgt1 strain, stronger effect = higher value
In short: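 This yeast growth screen uses a strain with defined DNA-repair lesions; compound-treated growth is compared with vehicle-treated growth.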

[4] = NCI Yeast Anticancer Drug Screen. Data for the CLN2oe strain (AID 163);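 further: 0% = growth of vehicle-only control cultures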; conditions: S. cerevisiae CLN2oe strain, stronger effect = higher value
In short: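 Compound-treated yeast; growth vs vehicle ctrl = % inhibition. Genetically altered strain (cell-cycle control).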

[5] = NCI Yeast Anticancer Drug Screen. Data for the cln2 rad14 strain (AID 165);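 further: 0% = growth equal to vehicle treated cultures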; conditions: S. cerevisiae cln2 rad14 strain, stronger effect = higher value
In short: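 Growth inhibition, relative to vehicle-treated controls, is the read-out. The test organism is a yeast strain with defined genetic alterations, cln2 rad14.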

[6] = NCI Yeast Anticancer Drug Screen. Data for the bub3 strain (AID 167); conditions: S. cerevisiae bub3 mutant strain, stronger effect = higher value
In short: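 Mutant yeast screening strain plus compound; vehicle-treated cultures serve as the 0% inhibition reference.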

[7] = NCI Yeast Anticancer Drug Screen. Data for the wt2 strain (AID 169); conditions: S. cerevisiae wt2 strain growth inhibition, stronger effect = higher value
In short: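 Compound exposure of yeast; growth compared with vehicle controls; inhibition reported.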

[8] = NCI Yeast Anticancer Drug Screen. Data for the mlh1 strain (AID 171);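 further: 0% = growth of vehicle-treated control cultures of the same strain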; conditions: S. cerevisiae mlh1 strain growth inhibition, stronger effect = higher value
In short: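 Compounds are applied to a genetically altered yeast strain, and its growth is compared with that of vehicle-treated cultures to give percent inhibition.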

[9] = NCI Yeast Anticancer Drug Screen. Data for the sgs1 strain (AID 173);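 further: 0% = growth of vehicle-only control cultures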; conditions: S. cerevisiae sgs1 mutant, stronger effect = higher value
In short: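 Compounds applied to genetically altered yeast; growth compared with vehicle-treated cultures to give % inhibition.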

[10] = NCI Yeast Anticancer Drug Screen. Data for the mlh1 rad18 strain (AID 175); conditions: S. cerevisiae mlh1 rad18 strain growth inhibition, stronger effect = higher value
In short: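 Cells of a genetically altered yeast strain, deficient in DNA damage repair, were treated with compound. Their growth was then compared with that of vehicle-treated cultures to give inhibition.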

[11] = NCI Yeast Anticancer Drug Screen. Data for the rad18 strain (AID 177); conditions: S. cerevisiae rad18 mutant growth inhibition, stronger effect = higher value
In short: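 Compounds are applied to a repair-deficient yeast strain, and growth is compared with that of vehicle-treated cultures to give percent inhibition.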

[12] = NCI Yeast Anticancer Drug Screen. Data for the rad52 strain (AID 147);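 further: 0% = growth of vehicle-treated control cultures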; conditions: S. cerevisiae rad52 mutant growth inhibition, stronger effect = higher value
In short: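 DNA repair-defective yeast; compound exposure; growth scored against vehicle controls.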

[13] = NCI Yeast Anticancer Drug Screen. Data for the wt1 strain (AID 149);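 further: 0% = growth of vehicle-treated wt1 cultures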; conditions: S. cerevisiae wt1 strain (SPY 50644) growth inhibition, stronger effect = higher value
In short: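 Each compound is tested on wt1 yeast and the loss of growth versus vehicle gives the inhibition value.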

[14] = NCI Yeast Anticancer Drug Screen. Data for the rad50EPP+ strain (AID 151);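 further: 0% = growth of vehicle-treated control cultures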; conditions: S. cerevisiae rad50 mutant strain, stronger effect = higher value
In short: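 rad50EPP+ yeast treated with test compounds. Readout: growth vs vehicle control.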

[15] = NCI Yeast Anticancer Drug Screen. Data for the mgt1 strain (AID 153); conditions: S. cerevisiae mgt1 mutant growth inhibition, stronger effect = higher value
In short: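 Growth inhibition relative to vehicle controls was scored for the mgt1 yeast strain after compound exposure.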

[16] = NCI Yeast Anticancer Drug Screen. Data for the rad50 strain (AID 155);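 further: 0% = growth of vehicle-only cultures of the same strain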; conditions: S. cerevisiae rad50 strain growth inhibition, stronger effect = higher value
In short: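 Vehicle-treated cultures provide the reference for the growth inhibition reported for compound-exposed, repair-deficient yeast.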

[17] = at 5.0 µM (retest, dose inferred, filed as 0.5)
[18] = at 50.0 µM (retest, dose inferred, filed as 5.0)

Measured: growth inhibition

Cc1ccc(S(=O)(=O)NC(=O)C2C(=O)CC3(CCCCC3)CC2=O)cc1
active: [1]; at 33.0 µM 79% | [1]; at 100.0 µM 83% | [2]; at 33.0 µM 82% | [2]; at 100.0 µM 86% | [4]; at 33.0 µM 77% | [4]; at 100.0 µM 84% | [6]; at 33.0 µM 72% | [6]; at 100.0 µM 74% | [7]; at 33.0 µM 84% | [7]; at 100.0 µM 83% | [8]; at 33.0 µM 82% | [8]; at 100.0 µM 88% | [9]; at 100.0 µM 79% | [10]; [18] 71%
inactive: [1]; [17] 12% | [1]; at 11.0 µM 20% | [1]; [18] 26% | [1]; at 50.0 µM 30.1% | [2]; at 1.2 µM -29% | [2]; at 3.7 µM -44% | [2]; at 11.0 µM 3% | [3]; [17] 11% | [3]; [18] 21% | [3]; at 50.0 µM -16.6% | [4]; at 1.2 µM -12% | [4]; at 3.7 µM 1% | [4]; at 11.0 µM 4% | [5]; [17] 5% | [5]; [18] -1% | [5]; at 50.0 µM -8.9% | [6]; at 1.2 µM -5% | [6]; at 3.7 µM 23% | [6]; [17] 20% | [6]; at 11.0 µM 5% | [6]; [18] 16% | [6]; at 50.0 µM -17.9% | [7]; at 1.2 µM -39% | [7]; at 3.7 µM -28% | [7]; at 11.0 µM 20% | [8]; at 1.2 µM -2% | [8]; at 3.7 µM -11% | [8]; at 11.0 µM 13% | [9]; at 1.2 µM -12% | [9]; at 3.7 µM -8% | [9]; at 11.0 µM 4% | [9]; at 33.0 µM 68% | [10]; [17] 42% | [10]; at 50.0 µM -61.4% | [11]; at 1.2 µM -15% | [11]; at 3.7 µM -2% | [11]; at 11.0 µM -16% | [11]; at 33.0 µM 14% | [11]; at 100.0 µM 48%

CCN(CC)C(=S)N/N=C(\C)c1ccccc1O
inactive: [12]; at 1.2 µM -36% | [12]; at 3.7 µM -42% | [12]; at 11.0 µM -1% | [13]; at 1.2 µM -7% | [13]; at 3.7 µM -3% | [13]; at 11.0 µM 28% | [14]; at 1.2 µM 9% | [14]; at 3.7 µM -7% | [14]; at 11.0 µM 15% | [14]; at 33.0 µM 45% | [15]; at 1.2 µM 9% | [15]; at 3.7 µM 16% | [16]; at 1.2 µM 0% | [16]; at 3.7 µM -13% | [16]; [17] -1% | [16]; at 11.0 µM 22% | [1]; at 1.2 µM 3% | [1]; at 3.7 µM -3% | [1]; [17] 35% | [1]; at 11.0 µM 40% | [2]; at 1.2 µM 3% | [2]; at 3.7 µM -22% | [2]; at 11.0 µM 26% | [3]; [17] -3% | [4]; at 1.2 µM 13% | [4]; at 3.7 µM -5% | [4]; at 11.0 µM 42% | [5]; [17] 54% | [6]; at 1.2 µM -21% | [6]; at 3.7 µM -7% | [6]; at 11.0 µM 36% | [7]; at 1.2 µM -37% | [7]; at 3.7 µM -31% | [7]; at 11.0 µM 6% | [8]; at 1.2 µM 11% | [8]; at 3.7 µM 25% | [8]; at 11.0 µM 66% | [9]; at 1.2 µM -5% | [9]; at 3.7 µM 5% | [9]; at 11.0 µM 42% | [10]; [17] -18% | [11]; at 1.2 µM 18% | [11]; at 3.7 µM 9% | [11]; at 11.0 µM 29%
active: [12]; at 33.0 µM 96% | [12]; at 100.0 µM 99% | [13]; at 33.0 µM 98% | [13]; at 100.0 µM 98% | [14]; at 100.0 µM 83% | [15]; at 11.0 µM 71% | [15]; at 33.0 µM 98% | [15]; at 100.0 µM 99% | [16]; at 33.0 µM 98% | [16]; [18] 96% | [16]; at 50.0 µM 93.3% | [16]; at 100.0 µM 99% | [1]; at 33.0 µM 97% | [1]; [18] 98% | [1]; at 50.0 µM 94.5% | [1]; at 100.0 µM 99% | [2]; at 33.0 µM 96% | [2]; at 100.0 µM 98% | [3]; [18] 95% | [3]; at 50.0 µM 94% | [4]; at 33.0 µM 96% | [4]; at 100.0 µM 99% | [5]; [18] 95% | [5]; at 50.0 µM 89.3% | [6]; [17] 95% | [6]; at 33.0 µM 97% | [6]; [18] 98% | [6]; at 50.0 µM 93.3% | [6]; at 100.0 µM 99% | [7]; at 33.0 µM 97% | [7]; at 100.0 µM 98% | [8]; at 33.0 µM 98% | [8]; at 100.0 µM 99% | [9]; at 33.0 µM 97% | [9]; at 100.0 µM 98% | [10]; [18] 97% | [10]; at 50.0 µM 92.2% | [11]; at 33.0 µM 97% | [11]; at 100.0 µM 98%
